# Screening results as filed in PubChem BioAssay.
# KB-3-1 tox: kills parental KB-3-1 adenocarcinoma cells; hit rate 1.4% among 400,000; AID 1347075; Potency, µM (highest dose often 46.1 µM), hits mostly cytotoxic; KB-3-1 viability, CellTiter-Glo ATP luminescence, 72 h; note: % is set by controls: 0 for no effect and ±100 for the full control effect; nearly all actives have a fitted effect of over 60% in size
#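 Parental KB-3-1 adenocarcinoma cells in phenol-red-free DMEM with 10% FBS were pin-treated with compounds at several concentrations, incubated 72 h at 37 °C, and viability read by CellTiter-Glo luminescence; concentration-effect curves were fitted after normalization.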
# MCF10A rerep: DNA re-replication induction in MCF 10a cells; MCF 10A DNA re-replication, Hoechst nuclear intensity, 48 h; Potency, µM (highest dose often 46.1 µM), without a hit: at the highest dose activity, positive = re-replication, most hits filed as activators; hit rate 2.9% among 350,000; AID 624296; note: % of control where 0% means no effect; nearly all actives have a fitted effect of over 50% in size
# HT1080 IDH1KD tx: kills HT-1080 cells with IDH1 knockdown. HT-1080 IDH1 knockdown viability, ATP luminescence, 48 h. Potency, µM (doses to about 46.1 µM), for inactives: at the top dose activity, negative = toxicity, most hits filed as cytotoxic. hit rate 2% among 360,000. AID 686971;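 note: 0% = DMSO wells and -100% = cell-free medium wells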
#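 Knockdown cells (IDH1KD HT-1080) received compounds 2 h after plating at 750 cells/well and were kept 48 h at 37 °C in 5% FBS RPMI. A CellTiter-Glo luminescence read gave % activity for curve fitting.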
# HT1080NT lethal: kills 2HG-producing HT-1080-NT fibrosarcoma cells; HT-1080-NT fibrosarcoma viability, CellTiter-Glo ATP luminescence, 48 h; Potency, µM (titrated, usually from 46.1 µM), for the others: at the top dose activity, negative = less viability, actives largely listed as cytotoxic; hit rate 1.6% among 360,000; AID 686970;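 note: NT is the 2HG producing partner of a matched IDH1 knockdown line; 0% = DMSO-treated cells and -100% = media-only wells without cells; nearly all actives have a fitted effect of over 55% in size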
#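 HT-1080-NT fibrosarcoma cells (2HG-overproducing), 750 cells/well in RPMI with 5% FBS, dosed after 2 h and incubated 48 h at 37C. CellTiter-Glo luminescence normalized to DMSO and no-cell wells; concentration-response curves fitted and classed.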
# SW480 rereplic: inducers of DNA re-replication in SW480 colon cancer cells. SW480 DNA re-replication, Hoechst DNA content imaging, 48 h. Potency, µM (series often up to 46.1 µM), for the others: at the highest dose re-replication activation, actives largely listed as activators. hit rate 1.8% among 340,000. AID 624297; note: % of control where 0% means no effect; nearly all actives have a fitted effect of over 55% in size
#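 Readout is total intensity of Hoechst-stained nuclei, excited at 405 nm and collected at 500-530 nm. Compound treatment lasted 48 hr at 37 C in 5% CO2 before staining.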
# KB-V1 MDR tox: kills drug-selected multidrug resistant KB-V1 cells | Potency, µM (doses to about 46.1 µM), hits mostly cytotoxic | KB-V1 MDR cells viability, CellTiter-Glo, 72 h | hit rate 3.4% among 400,000 | AID 1347076; note: % is set by controls: 0 for no effect and ±100 for the full control effect; nearly all actives have a fitted effect of over 60% in size
#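 Cytotoxicity via CellTiter-Glo luminescence after 72 h compound exposure at 37 degrees C. Cells: drug-selected KB-V1 line, DMEM phenol-red free plus 10% FBS. Compounds tested at multiple concentrations; normalized data fitted to concentration-effect curves.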
# The depositor's hits bear a star; i = inactive; ? = inconclusive; nt = no result given; [ ] = another dose, or the depositor's remark. The list is not random: actives were taken first. Their share in the collection is about 8%. Calls come from the whole dose curve; as a rule, active = well fitted curve in the direction sought with a large enough effect; inconclusive = small, poorly fitted or top-dose-only effect, or another doubt; inactive = no such curve, though single readings can be large; an effect the other way counts as inactive or inconclusive. Potency is the fitted concentration of half-maximal effect.
SMILES,KB-3-1 tox,MCF10A rerep,HT1080 IDH1KD tx,HT1080NT lethal,SW480 rereplic,KB-V1 MDR tox
COc1ccc(C(=O)N2CCCC(c3nc(-c4ccc(OC)c(OC)c4)no3)C2)c(OC)c1 (stereo not given),i,10%,-8%,-4%,4%,4.1µM*
CCN(c1ccccc1)S(=O)(=O)c1nnc(NC(=O)C(C)Oc2ccccc2)s1 (stereo not given),i,nt,nt,nt,nt,i
Cc1ccc(Cl)cc1N1CCN(C(=O)Cc2c(C(=O)O)c(C)cn2C)CC1,i,nt,nt,nt,nt,?
O=C(CCS(=O)(=O)c1nc(-c2ccc3c(c2)OCO3)cc(C(F)(F)F)n1)Nc1ccccc1C(F)(F)F,i,nt,nt,nt,nt,i
O=C(NC(CC(=O)N1CCN(c2ccccc2O)CC1)c1ccccc1)c1ccccc1Cl (stereo not given),i,18%,-6%,-11%,11%,5.8µM*
CCNc1cc2c(cc1O)CCC1C2CCC2(C)C(O)CCC12 (stereo not given),?,?,-11%,-9%,?,?
O=C(Nc1nc2c(s1)CCCC2)c1ccc(S(=O)(=O)N2CCCc3ccccc32)cc1,5.8µM*,?,-23%,-20%,8%,2.6µM*
COc1ccc2c(Sc3ccccc3)c(C(=O)N3CCC(C)CC3)[nH]c2c1,i,nt,nt,nt,nt,i
CCC(C)/C(C)=N/NC(=O)c1ccc(CSc2nc3ccccc3s2)cc1 (stereo not given),?,?,-13%,-15%,-4%,23µM*
COc1ccc2nc(SCC(=O)N(C)C3CCCCC3)c(C#N)cc2c1,i,6%,-1%,9%,?,15µM*
Cc1ccc2ccc(C(Nc3ccccc3)c3ccccc3)c(O)c2n1 (stereo not given),4.1µM*,nt,?,-8%,nt,?
COc1ccc(CNS(=O)(=O)CCNCCc2ccccc2)cc1,i,0%,10%,9%,-5%,i
O=C(NCCS(=O)(=O)NCCc1ccccc1)c1ccccc1,i,0%,-4%,-1%,-5%,16µM*
CS(=O)(=O)CC[C@@H](C(=O)NCCc1ccccc1)N1Cc2ccccc2C1=O,i,nt,nt,nt,nt,i
O=C(COc1ccccc1O)NNc1ccccc1,?,13%,3.3µM*,2.3µM*,-11%,?
C=CCOC(=O)C(C#N)c1nc2ccccc2nc1N1CCN(Cc2ccc3c(c2)OCO3)CC1 (stereo not given),i,7%,-3%,-2%,3%,23µM*
Cc1ccc(C)c(NC(=O)Cn2ncc3c([nH]c4ccccc43)c2=O)c1,i,nt,nt,nt,nt,i
CCN1C(=O)CC(C(C)C)N(C2CCCC2)c2nc(Nc3ccc(C(=O)NC4CCN(C)CC4)cc3OC)ncc21 (stereo not given),?,?,-22%,-22%,1%[9.22 µM],?
COc1ccc(CNCCC(c2ccc(F)cc2)c2ccc(OC)cc2)cc1 (stereo not given),23µM*,?,21µM*,21µM*,?,?
CCOC(=O)c1c(NC(=O)CSc2nc3ccccc3o2)sc(C)c1C,i,9%,-6%,5%,8%,i
CCN1CCN(C(c2cccs2)C(C)NS(=O)(=O)c2ccc(Br)cc2)CC1 (stereo not given),i,11%,-1%,0%,-7%,23µM*
Cc1ccc(-c2csc(C(O)(c3ccccc3)C(F)(F)F)n2)cc1C (stereo not given),i,nt,?,26µM*,nt,i
Cc1ccc(N[S+](=O)([O-])c2cc3c(cc2CCc2ccccc2)NC(=O)CO3)cc1C,i,nt,nt,nt,nt,i
COc1ccc(C2=C(CN(C)C)C(c3ccccc3)c3ccccc3O2)cc1 (stereo not given),i,26%,23µM*,21µM*,?,12µM*
COc1ccc(-c2noc(C3CCCN(C(=O)c4c(F)cccc4F)C3)n2)cc1OC (stereo not given),i,-1%,3%,3%,0%,i
SMILES,KB-3-1 tox,MCF10A rerep,HT1080 IDH1KD tx,HT1080NT lethal,SW480 rereplic,KB-V1 MDR tox
COc1ccc(N(C(=O)COc2ccc(Br)cc2)S(=O)(=O)c2ccc(C)cc2)cc1,i,nt,nt,nt,nt,i
CCOC(=O)C1=C(C)NC(SC)=C(C#N)C1CC(C)C (stereo not given),4.1µM*,?,2.6µM*,1.8µM*,7.3µM*,5.2µM*
CC(/C=C/c1ccccc1F)=N\NC(=O)c1cccc(F)c1,?,?,?,-19%,?,21µM*
CCC(C)Oc1ccccc1C1CC(=O)NC2=C1C(=O)CCC2 (stereo not given),?,?,?,?,18µM*,?
Cc1noc(C)c1S(=O)(=O)N1CCCC(C(=O)Nc2ccc(C(C)C)cc2)C1 (stereo not given),i,nt,nt,nt,nt,i
O=C(COc1ccc(-n2ccnc2)cc1)Nc1cccc(Cl)c1,?,0%,-21%,0%,5%,5.8µM*
CN(Cc1ccc(OC(F)F)cc1)C(=O)c1cccc(S(=O)(=O)N2CCN(c3ccccc3)CC2)c1,7.3µM*,-1%,-19%,-6%,-5%,i
CN1C(C(=O)Nc2ccccn2)C(=O)c2sc(Cl)cc2S1(=O)=O (stereo not given),nt,-3%,nt,nt,-10%,nt
Cc1cccc(-c2cc3nc(-c4ccccc4)cc(N4CCC5(CC4)OCCO5)n3n2)c1,i,12%,-13%,-5%,?,i
COc1ccc(Cl)cc1NC(=O)CSc1nc2ccccc2nc1N1CCCCC1,i,nt,nt,nt,nt,?
O=c1[nH]c(-c2ccccn2)nc2sc(-c3ccccc3)cc12,?,1.3µM*,-30%,?,6.5µM*,?
Cc1cccc2c(C(O)c3cn(C)c4ccccc34)c[nH]c12 (stereo not given),i,nt,nt,nt,nt,i
CCc1nnc(NC(=O)c2ccc(S(=O)(=O)N3CCCCCC3)cc2)s1,i,14%,-3%,?,1%,i
COc1cccc(OC)c1OCc1cc(C2C3CCCC=C3C(C#N)=C(N)C2(C#N)C#N)c(C)cc1C (stereo not given),?,13µM*,?,?,18µM*,i
N#C/C(=C\c1c(Cl)cccc1Cl)c1nc2ccccc2[nH]1,i,?,?,-19%,?,i
COC(=O)c1cn(NC(=O)c2cc([N+](=O)[O-])ccc2F)c(=O)c2ccccc12,?,4.6µM*,9.2µM*,?,?,12µM*
CCCCCn1c(=O)c2ccccc2n2c(CCl)nnc12,?,?,23µM*,23µM*,?,?
CN(C)S(=O)(=O)N1CCC(n2cnc3cccnc32)CC1,i,nt,nt,nt,nt,i
